Measurements as given in PubChem BioAssay AID504332 (National Center for Advancing Translational Sciences (NCATS), 2011).
In all, about 350,000 compounds went through this assay and about 31,000 (8.9%) were called active. Not shown: some 15% with an inconclusive outcome. The full list was thinned out, with actives kept by preference. A number with no mark means an inactive call. Calls follow the shape of the dose curve; as a rule, active = well fitted inhibition curve with a large enough effect; inconclusive = small, poorly fitted or top-dose-only effect; inactive = no such curve, though single readings can be large or run the other way.

biological target: Histone-lysine N-methyltransferase EHMT2 (Homo sapiens) (UniProt Q96KQ7); experiment: qHTS Assay for Inhibitors of Histone Lysine Methyltransferase G9a; details: G9a H3K9 monomethylation, AlphaScreen, 2 h; series mostly up to 59 µM; activity, negative = inhibition: at the top concentration; also: nearly all actives have a fitted effect of over 75% in size
Sequence (Q96KQ7 913-1193 limits assumed): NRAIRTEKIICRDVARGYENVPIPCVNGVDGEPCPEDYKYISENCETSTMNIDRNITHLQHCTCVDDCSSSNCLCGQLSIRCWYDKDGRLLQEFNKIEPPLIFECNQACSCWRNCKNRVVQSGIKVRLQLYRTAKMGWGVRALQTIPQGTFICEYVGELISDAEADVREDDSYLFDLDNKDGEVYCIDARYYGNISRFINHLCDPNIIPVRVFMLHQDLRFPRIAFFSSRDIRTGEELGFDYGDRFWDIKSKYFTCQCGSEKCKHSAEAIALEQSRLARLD
Procedure, shortened: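 Readings reflect AlphaScreen signal from monomethyl-H3K9 antibody detection. HMT at 20 nM; substrate b-H3K9 500 nM; cofactor SAM 20 uM; 2 h RT reaction; compounds tested as titrations in qHTS with 15 min preincubation.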
% is scaled to controls: 0 for no effect and ±100 for the full control effect; potency is read from the fitted curve at half-maximal effect.

Structure (SMILES)	Potency	activity, negative = inhibition
Cc1c(Cl)cnc(NC(=O)COC(=O)c2ccc(S(=O)(=O)NCc3ccco3)cc2)c1Cl	44.7 µM (active)	
COc1ccc(C2/C(=C(/O)c3ccccc3)C(=O)C(=O)N2C)c(OC)c1 (stereo unspecified)		-3.6% [at 0.501 µM]
CC(Sc1nnc(C2CC2)n1C1CC1)C(=O)Nc1ccc(C(N)=O)cc1 (stereo unspecified)		-5.65% [at 2.33 µM]
COc1ccc(C2CC(c3cccs3)=NN2c2ccccc2)cc1 (stereo unspecified)		400% [at 102 µM]
CNC(=S)N1CCN(c2ccccn2)CC1		20.4%
C=CCn1c(C23CC4CC(CC(C4)C2)C3)n[nH]c1=S	3.16 µM (active)	
Cc1ccc(S(=O)(=O)NCCSc2ccccc2)cc1[N+](=O)[O-]		-13.4%
COc1ccc(C(=O)Nc2cccc(C(=O)OCc3cc(=O)n4c5c(sc4n3)CCCC5)c2)cc1		9.1%
O=C1[C@@H]2C(Cc3ccc(O)cc3)NC3(C(=O)Nc4ccc(F)cc43)[C@@H]2C(=O)N1c1ccc(F)cc1 (stereo partly specified)		-37.6% [at 12.7 µM]
CC(=O)Nc1ccc(Nc2cc(C)nc(Nc3ccc(NC(C)=O)cc3)n2)cc1		-6.09% [at 2.33 µM]
CCOC(=O)c1sc2nc(SC)nc(-c3ccccc3)c2c1N		22.6% [at 12.7 µM]
O=C(OCc1cc(=O)n2nc(C3CC3)sc2n1)c1ccccc1Cl		0.251%
Cc1ccccc1OCC(=O)Nc1nnc(S(=O)(=O)N2CCCC2)s1	2.24 µM (active)	
CN1CCN(Cc2c(O)ccc3c2oc(=O)c2ccccc23)CC1		-28% [at 2.33 µM]
COc1ccc(NC(=S)N2CCCC(CO)C2)c(OC)c1 (stereo unspecified)		-13.8% [at 102 µM]
COc1ccc(C(=O)NC(=S)Nc2ccc(N3CCCC3)cc2)cc1OC	3.98 µM (active)	
CC(C)c1ccc(NC(=O)NC2CCCCC2)cc1		1.01%
CCc1ccc(NC(=O)Cn2nnc(C(=O)NCc3ccc4c(c3)OCO4)c2N)cc1		30.7% [at 102 µM]
Cc1ccc(NS(=O)(=O)c2ccc3c(c2)CC(=O)N3)cc1Cl		-0.894% [at 12.7 µM]
N#CCCN(C(=O)COC(=O)c1ccc(S(=O)(=O)N2CCCCCC2)cc1)c1ccccc1		-22%
CCN(CC)C(=O)CSc1nc2cc3c(cc2c(=O)n1CCCC(=O)NCc1ccc2c(c1)OCO2)OCO3		0.103%
O=C(Nc1ccc(F)cc1F)c1cnn(-c2ccc(F)cc2)c1-n1cccc1		-3.52%
COCCNC(=O)C(c1ccc(C)o1)N(Cc1ccccc1)C(=O)Cn1nnc2ccccc21 (stereo unspecified)		9.42%
Cc1cc(C)nc(SCC(=O)c2ccc(Cl)cc2)n1		4.59% [at 102 µM]

Structure (SMILES)	Potency	activity, negative = inhibition
O=C(O)/C=C/c1cn(-c2ccccc2)nc1-c1cccs1		-5.58% [at 102 µM]
CCOc1ccc2[nH]c3nc(SCC(=O)NC4CCCC4)nnc3c2c1		12.1%
COc1cccc(N(CC(=O)NC2CCCC2)C(=O)Cn2nnc(-c3ccc(C)o3)n2)c1		-17.4% [at 102 µM]
Cc1ccc(S(=O)(=O)N(C)CC(=O)NCC(c2ccc(F)cc2)N2CCOCC2)cc1 (stereo unspecified)		19.1% [at 12.7 µM]
O=C(CCNC(=O)c1ccc(Br)cc1)NCC(c1ccco1)N1CCCCC1 (stereo unspecified)		19.9% [at 12.7 µM]
COc1cccc2cc(-c3nc(Cl)c4c5c(sc4n3)CC(C)CC5)c(=O)oc12 (stereo unspecified)		-7.79%
Fc1ccccc1OCCCCn1cncn1		-3.44%
CCOC(=O)N1CCN(C(=O)Cc2ccc(-n3c(=S)[nH]c4ccccc4c3=O)cc2)CC1	44.7 µM (active)	
Cc1c(C(C)CCCO)oc(=O)c2c1Oc1c(C)c(C(C)C[C@@H](C)O)oc(=O)c1C2 (stereo partly specified)		9.9% [at 2.33 µM]
Cc1ccc(CCNC(=O)C2CCN(c3nnc(-n4cccc4CNc4ccc(C)cc4)s3)CC2)cc1		-6.97%
O=C(Nc1ccccn1)C1CCN(S(=O)(=O)c2ccccc2)CC1		-10.1% [at 12.7 µM]
CCCc1[nH]nc2c1C(C1CC=CCC1)C(C#N)=C(N)O2 (stereo unspecified)		11.7% [at 102 µM]
S=C(Nc1cccc(Br)c1)N1CCn2cccc2C1c1cccnc1 (stereo unspecified)	50.1 µM (active)	
Cc1ccc(CNC(=O)c2c(O)nc3c(C)cccn3c2=O)cc1		-10.5%
O=C(N=C1SC2CS(=O)(=O)CC2N1c1cc(Cl)ccc1Cl)C1CC1 (stereo unspecified)		0.566% [at 102 µM]
Cc1ccc(S(=O)(=O)n2nc(-c3ccc(Cl)cc3)nc2NCc2ccccc2)cc1		23%
CCCC1(C(=O)OCC)NC(c2ccc(N(C)C)cc2)C2C(=O)N(c3ccc4c(c3)OCCO4)C(=O)C21 (stereo unspecified)	8.91 µM (active)	
Cc1ccc(S(=O)(=O)n2cccc2CO)cc1		0.915% [at 2.33 µM]
COc1ccc(CCNC(=O)CCc2ccccc2O)cc1OC		7.03% [at 0.501 µM]
COc1ccccc1NC(=O)C1=C(C)NC2=C(C(=O)CCC2)C1c1ccc(C)o1 (stereo unspecified)	50.1 µM (active)	
Cc1cc(NC(=O)CSc2nnc(Nc3ccccc3F)s2)no1		1.03% [at 102 µM]
O=S(=O)(c1ccccc1)N1CCC(c2ccccc2)CC1		0.779% [at 2.33 µM]
Cc1nnc(SCC2=C(C(=O)O)N3C(=O)C(NC(=O)Cn4nc(C)c(Cl)c4C)C3SC2)s1 (stereo unspecified)	31.6 µM (active)	
Cn1c(=O)c2c(n3c4ccccc4nc13)NC(=O)CC2c1cccc(Cl)c1 (stereo unspecified)		-19.9%

Structure (SMILES)	Potency	activity, negative = inhibition
CC(NC(=O)c1cc(Sc2ccc(F)cc2F)nc2ccccc12)c1ccccc1 (stereo unspecified)		2.44%
CCCN1CCN(CCCNC(=O)c2ccc3nc(Cc4ccccc4)oc3c2)CC1		4.53%
Cc1ccc(NC(=S)NC2CCCC2)cc1		23.8% [at 0.501 µM]
CSc1nccc(NC(=O)c2ccc(C(C)(C)C)cc2)n1		15.8% [at 0.501 µM]
COc1cc([N+](=O)[O-])ccc1NC(=O)CN1CCCC1		-15.7%
COc1ccc(C(=O)NC(=S)NNC(=O)c2c(-c3ccccc3)noc2C)cc1	5.62 µM (active)	
Cc1ccc(-n2ncc3c2CC(C)(C)CC3NC(=O)CCc2cnn(C)c2)cc1 (stereo unspecified)		12.4% [at 102 µM]
COc1cccc(CNC(=O)c2ccc3c(c2)N(Cc2ccc(C(F)(F)F)cc2)C(=O)c2ccccc2S3)c1OC		-7.77%
Cn1c(-c2ccc(C(F)(F)F)cc2)cc2onc(-c3ccccc3)c2c1=O		-9.13% [at 2.33 µM]
CNS(=O)(=O)c1cccc(C(=O)OCC(=O)N2c3ccccc3NC(=O)C2(C)C)c1		10.5% [at 12.7 µM]
COC(=O)COc1ccc2c(c1C)O/C(=C\c1ccco1)C2=O	8.91 µM (active)	
O=C(Nc1ccc(S(=O)(=O)N2CCc3ccccc3C2)cc1)c1ccccc1		46.5% [at 12.7 µM]
Cc1oc(-c2ccccc2)nc1Cn1c(SCc2cccc(C(F)(F)F)c2)nc2cccnc21		-29.7%
COc1cccc(OC)c1C(=O)N1CCN(Cc2cccnc2)CC1	7.08 µM (active)	
CCCCCn1c(CCCNC(=O)c2ccccc2OC)nc2ccccc21		-4.32%
N/C(=N\OC(=O)N1c2ccccc2Sc2ccccc21)c1ccc(Br)cc1	50.1 µM (active)	
CCNC(=S)N(CCc1c(C)[nH]c2ccc(C)cc12)Cc1ccco1	50.1 µM (active)	
CCOc1cc2[nH]c(=O)n(Cc3ccc(C(=O)NCCN(CC)CC)cc3)c(=O)c2cc1OCC		-1.55%
COc1ccccc1CNS(=O)(=O)c1ccc(C)cc1		8.26%
COc1ccc(C2(C)ON(c3ccccc3C(F)(F)F)C2=O)cc1 (stereo unspecified)		1.68% [at 2.33 µM]
CCC(=O)N1CCc2cc(Br)cc(S(=O)(=O)NCc3ccc(Cl)cc3)c21		-4.97%
CC(=O)NC1(c2cccc(F)c2)CCN(CC(=O)NC(C)C)CC1		-5.2% [at 12.7 µM]
COc1ccc(CCNC(=O)C(=O)NCC(c2ccco2)S(=O)(=O)c2cccs2)cc1OC (stereo unspecified)		-0.762%
O=C(NCc1ccc2c(c1)CCN2C(=O)c1ccccc1)c1ccccc1		-2.23%

Structure (SMILES)	Potency	activity, negative = inhibition
CCc1nc(Nc2ccc(NC(C)=O)cc2)c2oc3ccccc3c2n1	50.1 µM (active)	
O=C(Nc1ccccc1)C1CCN(C(=O)c2ccc(Br)cc2)CC1		-4.25% [at 102 µM]
COc1ccccc1CCNC(=O)c1cccn1-c1nnc(N2CCCCC2)s1		-7.53%
O=C(OCC(=O)N1CCCC1)c1ccc(Cl)nc1		4.27%
c1csc(-c2cn3c(n2)SCC3)c1	17.8 µM (active)	
CSc1ccccc1N1CCN(CCCCCC(=O)NC2CCCc3ccccc32)CC1 (stereo unspecified)	21.2 µM (active)	
CC(=O)N1CCc2cc(Br)cc(S(=O)(=O)CCC(=O)NCCc3ccc(Cl)cc3)c21		9.87%
S=c1ccc2ccccc2[nH]1	4.47 µM (active)	
COc1ccc(CCC(=O)NCCc2csc(-c3ccc(Cl)cc3)n2)cc1		14.9%
CC(=O)c1c(C)[nH]c(C(=O)COc2ccc3c(C)cc(=O)oc3c2)c1C		-2.97% [at 12.7 µM]
Clc1cc(-c2ccc(/C=N/n3cnnc3)o2)ccc1Br		-7.95%
CCN(CC)CCN(C(=O)c1cc(Cl)sc1Cl)c1nc2cc3c(cc2s1)OCO3	50.1 µM (active)	
COc1ccc(CNC(=O)c2ccc(NC(=O)N3CC4CCCN4c4ccccc43)cc2)cc1 (stereo unspecified)	7.08 µM (active)	
Cc1ccc(Cl)cc1N1CCN(C(=O)c2cnc3c(-c4ccc(F)cc4)c(C)nn3c2C)CC1		7.75%
COc1cc(NC(=O)NCC2CCN(Cc3ccc(C)cc3)CC2)cc(OC)c1OC		10.4%
C=CCN1C(=O)C(O)(CC(=O)c2ccc(Cl)cc2)c2ccccc21 (stereo unspecified)	44.7 µM (active)	
CC1=C(c2ccc(Cl)cc2)S(=O)(=O)N=C1N1CCN(c2cc(C)ccc2C)CC1		-4.09%
O=C(CSc1n[nH]c(-c2ccccc2)n1)N1CCCCC1		3.52%
Cc1n[nH]c(=O)c2c(NC(=O)COC(=O)c3ncc(Cl)c(Cl)c3Cl)oc(C)c12		5.9% [at 0.501 µM]
COc1ccccc1C(CNC(=O)c1cccc(S(=O)(=O)Nc2ccc(F)cc2)c1)N(C)C (stereo unspecified)		17.4% [at 12.7 µM]
Cn1c(=O)c(C(=O)O)nn(-c2ccccc2)c1=O		-33.3%
CCCCCN(C(=O)CCC(=O)OCC(=O)NC1CCC(C)CC1)c1c(N)n(CCCC)c(=O)[nH]c1=O (stereo unspecified)		6.8% [at 0.501 µM]
CCCS(=O)(=O)N1CCC(n2c(C(F)(F)F)nc3cccnc32)CC1		11.9%
CC(=O)O[C@H]1CC[C@@]2(C)[C@@H](CC[C@@H]3[C@@H]2CC[C@]2(C)[C@@H](C(C)(C)O)C[C@@H]32)C1		-7.36% [at 2.33 µM]
